From ChEMBL document CHEMBL4513216, “Probing the Open Global Health Chemical Diversity Library for Multistage-Active Starting Points for Next-Generation Antimalarials” (ACS Infect Dis, 2020)
Hit rate of the full screen: of about 69,000 compounds, about 8,600 (12%) showed an effect of 50% or more. The sample holds strong results, similar compounds and a random draw of the others, so the mix is not that of the screen.

Each molecule was assayed on Plasmodium berghei (assay: Screen against P. berghei liver stage (PbLuc), transformed with Luciferase, at 10uM). Conditions: tested at 10 uM.
Type: functional, HepG2

| SMILES | INHIBITION [%] |
| --- | --- |
| O=C(C1CCCO1)N1CCC(n2cc(-c3ccc(F)cc3)nn2)CC1 (configuration not stated) | -10.9 |
| CN1CCCC(c2ccc(N3CCOCC3)cn2)C1 (configuration not stated) | -2.48 |
| Cc1ccc(S(=O)(=O)N2CCc3nc(C4CCNCC4)ncc3C2)cc1 | 68.2 |
| CS(=O)(=O)N1C[C@H]2CC[C@@H](C1)N(Cc1ccsc1)C2 | 10.2 |
| CN(C)C(=O)CCCn1ccc(NC(=O)NCc2cccc(F)c2)n1 | 13.8 |
| CC(NC(=O)NCCc1ccc(Cl)s1)c1ccccn1 (configuration not stated) | -12.1 |
| Cc1ccccc1SCC(=O)NC1CCC(n2cnnc2)CC1 (configuration not stated) | 34.1 |
| c1cncc(-c2ncnc3c2CCN(Cc2ccsc2)CC3)c1 | 3.58 |
| Cn1cc(CN2Cc3c(cnn3C)C(COCC3CC3)C2)cn1 (configuration not stated) | 47.9 |
| O=C1[C@@H]2CCN(C3CCOCC3)C[C@@H]2OCCN1Cc1cccnc1 | -8.54 |
| CCCN(CCC)CCNc1c(-c2ccccc2)c(=O)c1=O | 49.5 |
| Cc1ncsc1CN1CCn2c(COCC3CC3)cnc2C1C (configuration not stated) | 18.5 |
| CCN1CCC2(CC1)CC(Nc1ncccn1)CO2 (configuration not stated) | 45.7 |
| CC(C)c1cc(NC(=O)CNC2CCCN(c3cccnn3)C2)on1 (configuration not stated) | 42.9 |
| COc1cc(C#N)ccc1OCC(=O)NS(=O)(=O)c1ccccc1 | 50.6 |
| Cc1cccc(C)c1OCCNC(=O)NC(C)c1nncn1C (configuration not stated) | 50.4 |
| Cc1nc(N)cc(C2(C)CCCNC2)n1 (configuration not stated) | 32.8 |
| CC(=O)N1CCOC(c2cncc(CCC(N)=O)n2)C1 (configuration not stated) | 10.9 |
| O=C(C1CCOCC1)N1C[C@@H]2OCCN(CCN3CCCC3)[C@@H]2C1 | 46.7 |
| Cc1cc2[nH]c(=O)c(=O)[nH]c2cc1S(=O)(=O)NC1CCC(C)CC1 (configuration not stated) | 23 |
| CCn1cc(CN2CCCC(CO)(CCc3ccccc3)C2)c(C)n1 (configuration not stated) | 53.1 |
| CC(C)C(NC(=O)NCC1CC1)c1nnc2n1CCC2 (configuration not stated) | 43.4 |

| SMILES | INHIBITION [%] |
| --- | --- |
| CN(C1CCN(c2ccccn2)CC1)S(=O)(=O)c1cccs1 | 33 |
| COCCN1CC=C(c2cccc(OC)c2)CC1 | -6.72 |
| CN(C)S(=O)(=O)N1C[C@H]2CCC[C@@]2(COCC2CC2)C1 | 63 |
| Fc1ccc(Oc2nccnc2C2CCN(C3CCOCC3)CC2)cc1 | 38.7 |
| CS(=O)(=O)NCCNCc1ccc(Br)s1 | -40.7 |
| COc1ccc2nnc(CCCC(=O)NCCc3ccncc3)n2n1 | 32.2 |
| COc1cc(F)c(NC(=O)N(C)Cc2cc(C)on2)cc1F | 52.6 |
| O=C(CN1CCCC(c2ncc[nH]2)C1)NCC(F)(F)F (configuration not stated) | 81.2 |
| Cc1occc1C(=O)N1CCCC2(CCN(CCN3CCCC3)C2=O)C1 (configuration not stated) | 23.5 |
| Cn1cc(CN2C[C@@H]3CCCO[C@@H]3[C@H](NC(=O)CC3CC3)C2)cn1 | 11.4 |
| COc1cc(C(=O)Nc2nc(C)no2)ccc1C | 63.6 |
| O=C(Cn1cc(-n2cccc2)cn1)NCC(F)(F)F | 6.83 |
| COCCn1ccc(NCc2scnc2C)n1 | 17.7 |
| CC(C)(C)n1nc(C(=O)NC2CCN(CC(N)=O)CC2)cc1C1CC1 | 5.03 |
| COc1ccc(OC)c([C@@H]2N[C@H](c3nccs3)Cc3ccsc32)c1 | 43.4 |
| Cn1ncc2c1CCCC2NCc1cccnc1 (configuration not stated) | 3.3 |
| O=C(NCCc1cccs1)[C@H]1CO[C@H]2CCNC[C@H]2C1 | 39.8 |
| Cc1nccn1-c1ccc(CNS(=O)(=O)N2CCCCC2C)cn1 (configuration not stated) | 43.9 |
| Cn1ncc(NCc2cccc(OCC(F)(F)F)c2)c(Cl)c1=O | 99.6 |
| CC(OCC1CC1)C(=O)Nc1cccc(C(=O)Nc2ccccn2)c1 (configuration not stated) | 36.5 |
| Cc1noc([C@@H]2C[C@H]3OCC[C@H]3N(S(=O)(=O)c3cccnc3)C2)n1 | 30.1 |
| O=C(O)c1ncccc1OCC(F)(F)F | 59.1 |

| SMILES | INHIBITION [%] |
| --- | --- |
| Cn1nccc1CCC(=O)N1CCCC(c2cnccn2)C1 (configuration not stated) | 25.6 |
| Cc1cc(C(=O)NC2CCCc3c2cnn3-c2cccc(C)c2C)[nH]n1 (configuration not stated) | 91 |
| O=C(Nc1ccc(-c2csnn2)cc1)N1CC[C@H](O)C1 | -73.4 |
| Cc1nc2c(c(N3CCCC(OCc4ccccn4)C3)n1)CCNCC2 (configuration not stated) | 73 |
| c1snnc1CN1C[C@H]2CCC[C@@H](CN3CCOCC3)[C@H]2C1 | -41.8 |
| Cc1nc(C)n(CC2CCCN(Cc3nnc(-c4ccco4)o3)C2)n1 (configuration not stated) | -0.79 |
| CCOc1ccc(Cl)c(C(=O)NCCC(=O)Nc2ccncc2)n1 | -0.44 |
| Cc1ccc(NC(=O)CN[C@H](C(N)=O)C(C)C)cc1F | 10.7 |
| Cc1ccccc1CN1CCN(c2ncnc3c2NC(=O)CN3)CC1 | -4.76 |
| Cn1cccc1CN1CCC2(CC1)CN(c1ccccc1)C(=O)CO2 | -19.5 |
| O=C(NCCn1ccc(-c2ccccn2)n1)C1CC1 | -30 |
| Cc1ccsc1CN(CCN(C)C)C(=O)c1cc2ccccc2[nH]1 | 71 |
| Cc1nn(CCO)c(C)c1-c1cc(C(C)(C)C)nc(N)c1C#N | -0.71 |
| CCN1C(=O)CCC12CCC(NC(=O)NCc1cccnc1)CC2 (configuration not stated) | 25.8 |
| CC(C)(C)n1ncc(NCC(O)c2ccc(F)c(F)c2)c(Cl)c1=O (configuration not stated) | 84.5 |
| O=C(NCc1nnc2n1CCCC2)c1cn(-c2ccccc2)nn1 | 36.4 |
| CNC(=O)CS(=O)(=O)Cc1cc(Cl)c2c(c1)OCCCO2 | 6.14 |
| CCc1ncc(C(=O)NC(C)(C)C(=O)OC)s1 | 40.6 |
| CNC(=O)CSc1cnn(CC(=O)Nc2cccc(Cl)c2C)c(=O)c1Cl | 45.7 |
| O=c1c2cnc(N3CCCCC3)nc2ccn1Cc1ccco1 | -33.7 |
| CS(=O)(=O)N1CCO[C@@H]2CN(C(=O)N3CCCC3)CC[C@@H]2C1 | 43.9 |
| CCCn1cc(Cl)c(C(=O)N2C[C@@H](O)[C@H](NC(C)=O)C2)n1 | 0.65 |

| SMILES | INHIBITION [%] |
| --- | --- |
| CCCN1CCc2[nH]cnc2C12CCN(C(=O)CCn1cccn1)CC2 | 54.8 |
| Cc1noc(C(C)C)c1C(=O)NCc1cccc(CN(C)C)c1 | 51.1 |
| CC(=O)c1cccc(-c2nc3c([nH]2)CCNC3)c1F | 37.8 |
| COc1ccc(C[C@H]2CN(C(=O)CS(C)(=O)=O)CC[C@H]2OC)cc1 | 33.4 |
| CCOC(=O)CCNC(=O)N1CCOC(Cc2cccc(OC)c2)C1 (configuration not stated) | 53.7 |
| CCS(=O)(=O)N1CCC2(CC1)CN(Cc1ccccn1)C(=O)CO2 | 35.8 |
| O=C(O)c1c(-c2cncnc2)ncc2c1CCN(Cc1ccco1)C2 | -27.1 |
| Cc1cccc(CN2CC3(CCN(C4CCOC4)CC3)OCC2=O)n1 (configuration not stated) | 5.56 |
| Cc1cc(CN2CCCC2c2c(C)nn(C)c2Cl)on1 (configuration not stated) | 47 |
| CCN(Cc1ccccc1)C(=O)CCN1C[C@@H](C(=O)O)[C@H](C2CC2)C1 | 5.78 |
| NC(=O)CN(Cc1ccc(Br)cc1)C(=O)c1ccncc1 | -9.51 |
| c1csc(COC[C@H]2CCC[C@]23CN(Cc2ccoc2)CCO3)n1 | 63.7 |
| CCc1ccc(S(=O)(=O)Nc2ccc(F)cc2C(=O)O)s1 | 5.605 |
| Cc1c(NC(=O)c2ccc(Br)cc2)c(C(=O)N(C)C)nn1C | 17.6 |
| CCCc1nc(CN2CCN(C(C)c3nc(C4CC4)no3)CC2)no1 (configuration not stated) | -27.8 |
| Cc1nc(C)n(CC2CCCN2CC(=O)NCCc2cccs2)n1 (configuration not stated) | 43.6 |
| COc1ccc(CCCN(C)C(=O)c2cc(C(C)=O)c[nH]2)cc1OC | -46.6 |
| Cn1nccc1C(=O)N1CCOC(Cc2cccnc2)C1 (configuration not stated) | 39.2 |
| CNCCCNC1CCN(c2ccc(-n3ccnc3)cc2)CC1 | -7.2 |
| CCOC(=O)C(C)Nc1cccc(COCc2ccco2)c1 (configuration not stated) | 12.1 |
| CCc1nc2n(n1)CC(NCc1cnn(-c3ccccc3)n1)CC2 (configuration not stated) | 10.9165 |
| Cc1cccc(C2(O)CCN(C(=O)c3ccc(N(C)C)cc3)CC2)c1C | 33.1 |

| SMILES | INHIBITION [%] |
| --- | --- |
| O=C(Nc1cnn(C2CCOCC2)c1)c1ccc2c(c1)OCO2 | -38.6 |
| O=C(CNc1ccccc1S(=O)(=O)C(F)F)NCc1ccco1 | 33.2 |
| COC(=O)c1ccc(C(=O)N2CCC(c3nnc(C)s3)CC2)cc1 | 20.4 |
| COCCN1CCC(CNC(=O)Nc2ccc(F)c(Cl)c2)C1 (configuration not stated) | 7.44 |
| Cc1nc(-c2cccnc2)ncc1C(=O)N1CCCCC(N)C1 (configuration not stated) | 55.6 |
| CC(C)(C)OC(=O)NC1CCCN(Cc2cccs2)C1 (configuration not stated) | 16.5 |
| O=C(Cc1cccs1)N1Cc2nc(CN3CCCC3)oc2C1 | 30.5 |
| CSC1(CNC(=O)NC(C)c2ccc(F)cc2)CCOCC1 (configuration not stated) | 16.5 |
| O=C(c1cnccn1)N1CCCC(C2=Nc3ccccc3S(=O)(=O)N2)C1 (configuration not stated) | 16.705 |
| O=C1CN(S(=O)(=O)c2ccc(F)cc2)CC(O)CN1CC1CC1 (configuration not stated) | 4.07 |
| CO[C@H]1CC[C@H]2[C@H]1OCCN2Cc1ccc(F)cc1 | -40.9 |
| Cc1c(Cl)cccc1N1CC(c2nnc(N)s2)CC1=O (configuration not stated) | 35.8 |
| O=C(CCNC(=O)C1CCCC1)NCc1ccccc1Cn1ccnc1 | 7.27 |
| CCN(CC1CCCO1)C(=O)Nc1cc(C(N)=O)ccc1OC (configuration not stated) | 2.3 |
| CCC[C@@H]1CN(S(=O)(=O)c2ccc3[nH]c(=O)[nH]c3c2)C[C@H]1NC(C)=O | 3.73 |
| Cc1ccc(CN2C[C@@H](c3ccccc3)[C@@]3(CCNC3=O)C2)o1 | -2.46 |
| Cc1cnc(C)c(N2CCCC(CC3CC3)(C(=O)O)C2)n1 (configuration not stated) | 57.5 |
| N#Cc1cccnc1Oc1cc(F)c(CN2CCCC2)c(Cl)c1 | 11.4 |
| CC(=O)c1cccc(OCCCC(=O)N(C)Cc2cnc(C)s2)c1 | 55.4 |
